The text below walks through data of article PMC7862700, “An all-to-all approach to the identification of sequence-specific readers for epigenetic DNA modifications on cytosine”.

Assay in all cases: DAPPL (digital affinity profiling via proximity ligation, sequencing); 10 mM Tris-HCl pH 7.5, 50 mM NaCl, 1 mM DTT, 4% glycerol, room temperature, 30 min; GST-TFs on glutathione beads, 16-mer random dsDNA library, 0.1% formaldehyde crosslink after washing; high values mean tight binding
One test concerns the target T1, FEV (Homo sapiens, UniProt Q99581 1-238).
T1 sequence: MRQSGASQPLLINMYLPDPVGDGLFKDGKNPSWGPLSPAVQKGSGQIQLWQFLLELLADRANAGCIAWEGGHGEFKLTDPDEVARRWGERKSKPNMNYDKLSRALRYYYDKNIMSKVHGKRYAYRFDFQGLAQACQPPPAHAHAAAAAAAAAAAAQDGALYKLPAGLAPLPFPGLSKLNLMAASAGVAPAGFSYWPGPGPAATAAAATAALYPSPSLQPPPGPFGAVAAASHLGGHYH
The settings on record: protein: recombinant; tags: N-terminal GST; dsDNA, one strand shown. In a few lines:
(§1)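 Binding signal is given per hexamer as its read frequency for a factor divided by its frequency in the tag-only sample. GST-fused human transcription factors were expressed in yeast, captured on glutathione beads, barcoded with DNA and pooled with that sample, then incubated with 200 nmole of a 16-mer random double-stranded DNA library in Tris/NaCl/DTT/glycerol buffer for 30 min at room temperature. The pools were then washed, crosslinked, proximity-ligated, amplified by PCR and sequenced on an Illumina NextSeq500.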

The target in another test is ETV5 (Homo sapiens, UniProt P41161 1-510). The settings on record: protein: recombinant; tags: N-terminal GST; dsDNA, one strand shown. The essentials:
as §1

Another test concerns the target HSF1 (Homo sapiens, UniProt Q00613 1-529). The note with it: protein: recombinant; tags: N-terminal GST; chain copies: 3; dsDNA, one strand shown. In a few lines: as §1
Another test concerns the target T2, SPIC (Homo sapiens, UniProt Q8N5J4 1-248).
T2 sequence: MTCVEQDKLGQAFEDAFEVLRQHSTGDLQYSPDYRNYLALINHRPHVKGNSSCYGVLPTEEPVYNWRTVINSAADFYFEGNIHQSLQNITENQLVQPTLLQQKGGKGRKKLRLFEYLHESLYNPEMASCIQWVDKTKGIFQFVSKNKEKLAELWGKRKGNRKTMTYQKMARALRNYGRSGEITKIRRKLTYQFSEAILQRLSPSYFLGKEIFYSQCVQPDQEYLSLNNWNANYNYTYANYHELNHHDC
The settings on record: protein: recombinant; tags: N-terminal GST; dsDNA, one strand shown. In a few lines: as §1

Another test deals with ELF4 (Homo sapiens, UniProt Q99607 1-663). The note with it: protein: recombinant; tags: N-terminal GST; dsDNA, one strand shown. The essentials: as §1
The target in the next test is T3, ELK4 (Homo sapiens, UniProt P28324-2 1-405).
T3 sequence: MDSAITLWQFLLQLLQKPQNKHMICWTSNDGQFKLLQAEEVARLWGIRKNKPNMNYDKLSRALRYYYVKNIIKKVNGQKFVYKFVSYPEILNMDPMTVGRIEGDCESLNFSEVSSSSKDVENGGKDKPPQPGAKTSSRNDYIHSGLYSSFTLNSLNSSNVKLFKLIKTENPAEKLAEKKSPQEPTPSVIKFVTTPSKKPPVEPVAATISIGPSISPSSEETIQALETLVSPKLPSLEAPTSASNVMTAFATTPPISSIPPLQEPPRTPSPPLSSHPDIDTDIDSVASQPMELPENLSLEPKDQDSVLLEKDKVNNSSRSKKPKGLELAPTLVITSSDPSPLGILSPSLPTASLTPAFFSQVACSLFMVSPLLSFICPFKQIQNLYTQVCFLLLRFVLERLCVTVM
The settings on record: protein: recombinant; tags: N-terminal GST; dsDNA, one strand shown. The essentials: as §1

Another test addresses T4, ETV2 (Homo sapiens, UniProt O00321 1-342).
T4 sequence: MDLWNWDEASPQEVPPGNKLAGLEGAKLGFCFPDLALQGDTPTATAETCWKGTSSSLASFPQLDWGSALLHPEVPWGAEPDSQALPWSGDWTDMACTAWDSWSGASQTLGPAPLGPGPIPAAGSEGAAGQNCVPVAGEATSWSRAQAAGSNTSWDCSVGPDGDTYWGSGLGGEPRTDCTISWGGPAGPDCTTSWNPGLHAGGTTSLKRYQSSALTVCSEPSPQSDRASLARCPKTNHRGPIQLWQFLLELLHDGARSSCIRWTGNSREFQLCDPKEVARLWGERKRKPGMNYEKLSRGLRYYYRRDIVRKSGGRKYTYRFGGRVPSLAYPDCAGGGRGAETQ
The note with it: protein: recombinant; tags: N-terminal GST; dsDNA, one strand shown. The essentials:
as §1

For a further test, the target named is T5, ELF3 (Homo sapiens, UniProt P78545 1-371).
T5 sequence: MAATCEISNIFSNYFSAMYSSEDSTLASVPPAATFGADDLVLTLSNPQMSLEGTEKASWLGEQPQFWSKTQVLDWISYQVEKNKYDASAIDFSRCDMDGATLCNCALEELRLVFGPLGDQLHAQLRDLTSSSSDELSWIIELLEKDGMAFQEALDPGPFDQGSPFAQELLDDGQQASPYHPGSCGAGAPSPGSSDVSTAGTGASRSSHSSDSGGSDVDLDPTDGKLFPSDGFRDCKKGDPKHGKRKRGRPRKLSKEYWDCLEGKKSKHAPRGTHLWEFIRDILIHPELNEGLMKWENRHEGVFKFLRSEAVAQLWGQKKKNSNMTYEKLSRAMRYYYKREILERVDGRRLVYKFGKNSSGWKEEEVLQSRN
The settings on record: protein: recombinant; tags: N-terminal GST; dsDNA, one strand shown. The essentials:
as §1

The next test deals with CRX (Homo sapiens, UniProt O43186 1-299). The note with it: protein: recombinant; tags: N-terminal GST; dsDNA, one strand shown. The essentials:
as §1

Another test addresses ETV1 (Homo sapiens, UniProt P50549 1-477). The settings on record: protein: recombinant; tags: N-terminal GST; dsDNA, one strand shown. The essentials:
as §1

The target of the next test is T6, ERF (Homo sapiens, UniProt P50548 1-548).
T6 sequence: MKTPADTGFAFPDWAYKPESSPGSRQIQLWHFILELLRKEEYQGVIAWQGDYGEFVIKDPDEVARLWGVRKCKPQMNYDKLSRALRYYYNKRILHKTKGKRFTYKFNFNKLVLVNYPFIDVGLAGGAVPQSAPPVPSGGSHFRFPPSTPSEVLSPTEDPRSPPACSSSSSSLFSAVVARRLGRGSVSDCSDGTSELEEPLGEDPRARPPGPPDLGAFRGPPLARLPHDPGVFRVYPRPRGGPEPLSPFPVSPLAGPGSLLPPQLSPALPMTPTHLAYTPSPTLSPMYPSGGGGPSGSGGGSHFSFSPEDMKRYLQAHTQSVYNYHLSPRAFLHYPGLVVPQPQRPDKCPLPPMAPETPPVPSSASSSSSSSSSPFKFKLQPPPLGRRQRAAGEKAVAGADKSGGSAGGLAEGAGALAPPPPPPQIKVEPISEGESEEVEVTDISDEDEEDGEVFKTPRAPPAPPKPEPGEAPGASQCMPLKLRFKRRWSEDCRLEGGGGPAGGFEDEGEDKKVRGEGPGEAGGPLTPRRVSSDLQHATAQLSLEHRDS
The settings on record: protein: recombinant; tags: N-terminal GST; dsDNA, one strand shown. In a few lines:
as §1

Another test has as its target T7, ETV3L (Homo sapiens, UniProt Q6ZN32 1-361).
T7 sequence: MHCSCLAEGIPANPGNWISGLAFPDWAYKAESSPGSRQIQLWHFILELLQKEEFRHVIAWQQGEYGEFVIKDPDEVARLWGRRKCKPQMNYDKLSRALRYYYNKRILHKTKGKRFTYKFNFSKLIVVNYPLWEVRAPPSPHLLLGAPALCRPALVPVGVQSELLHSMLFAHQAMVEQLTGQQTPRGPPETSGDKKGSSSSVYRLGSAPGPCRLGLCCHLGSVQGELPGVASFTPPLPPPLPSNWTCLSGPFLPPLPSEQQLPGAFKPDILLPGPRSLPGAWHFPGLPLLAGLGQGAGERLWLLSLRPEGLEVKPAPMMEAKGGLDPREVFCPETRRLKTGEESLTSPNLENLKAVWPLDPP
The settings on record: protein: recombinant; tags: N-terminal GST; dsDNA, one strand shown. The essentials: as §1

Another test deals with T8, ETS2 (Homo sapiens, UniProt P15036 1-469).
T8 sequence: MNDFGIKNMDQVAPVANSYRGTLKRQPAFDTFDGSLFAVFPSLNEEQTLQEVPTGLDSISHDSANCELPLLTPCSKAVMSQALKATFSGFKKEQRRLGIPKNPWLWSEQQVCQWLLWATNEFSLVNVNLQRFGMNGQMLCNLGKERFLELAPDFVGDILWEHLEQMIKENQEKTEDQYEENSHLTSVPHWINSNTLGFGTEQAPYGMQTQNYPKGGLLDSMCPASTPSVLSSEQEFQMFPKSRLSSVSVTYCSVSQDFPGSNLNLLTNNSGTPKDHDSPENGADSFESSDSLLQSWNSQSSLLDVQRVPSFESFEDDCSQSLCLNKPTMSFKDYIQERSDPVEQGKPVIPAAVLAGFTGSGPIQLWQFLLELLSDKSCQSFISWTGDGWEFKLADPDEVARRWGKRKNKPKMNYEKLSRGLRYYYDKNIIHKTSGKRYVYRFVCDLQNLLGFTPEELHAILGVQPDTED
The settings on record: protein: recombinant; tags: N-terminal GST; dsDNA, one strand shown. The essentials:
as §1

For the next test, the target named is T9, SPDEF (Homo sapiens, UniProt O95238 1-335).
T9 sequence: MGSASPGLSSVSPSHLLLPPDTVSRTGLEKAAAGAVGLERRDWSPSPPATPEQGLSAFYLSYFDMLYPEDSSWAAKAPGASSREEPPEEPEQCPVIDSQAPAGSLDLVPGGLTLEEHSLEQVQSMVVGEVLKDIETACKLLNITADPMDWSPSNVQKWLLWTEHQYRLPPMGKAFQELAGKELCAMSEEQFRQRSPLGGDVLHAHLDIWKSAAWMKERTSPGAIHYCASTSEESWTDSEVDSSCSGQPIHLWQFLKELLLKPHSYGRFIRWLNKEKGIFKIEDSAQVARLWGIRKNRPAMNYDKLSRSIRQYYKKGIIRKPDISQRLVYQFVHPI
The note with it: protein: recombinant; tags: N-terminal GST; dsDNA, one strand shown. In a few lines:
as §1

In a further test the target is T10, ETV7 (Homo sapiens, UniProt Q9Y603 1-341).
T10 sequence: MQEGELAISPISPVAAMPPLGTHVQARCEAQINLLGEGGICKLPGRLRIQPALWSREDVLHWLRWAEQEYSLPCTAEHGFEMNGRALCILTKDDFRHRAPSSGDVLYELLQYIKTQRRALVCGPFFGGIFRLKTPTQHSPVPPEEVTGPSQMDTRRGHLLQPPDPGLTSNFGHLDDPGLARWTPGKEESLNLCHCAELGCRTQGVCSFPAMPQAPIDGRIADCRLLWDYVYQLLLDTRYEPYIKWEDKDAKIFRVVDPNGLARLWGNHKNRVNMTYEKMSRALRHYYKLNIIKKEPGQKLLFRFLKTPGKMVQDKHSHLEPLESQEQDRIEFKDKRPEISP
The settings on record: protein: recombinant; tags: N-terminal GST; dsDNA, one strand shown. The essentials: as §1

The next test deals with T11, ELF5 (Homo sapiens, UniProt Q9UKW6-2 1-255).
T11 sequence: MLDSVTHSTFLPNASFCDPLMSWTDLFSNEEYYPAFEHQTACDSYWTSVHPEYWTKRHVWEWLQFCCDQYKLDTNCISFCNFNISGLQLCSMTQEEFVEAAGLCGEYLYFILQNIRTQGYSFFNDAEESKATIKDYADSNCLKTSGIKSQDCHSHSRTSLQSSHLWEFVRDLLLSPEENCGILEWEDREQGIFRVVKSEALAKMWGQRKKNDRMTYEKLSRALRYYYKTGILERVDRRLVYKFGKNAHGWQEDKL
The settings on record: protein: recombinant; tags: N-terminal GST; dsDNA, one strand shown. In a few lines: as §1

In a further test the target is T12, ETV3 (Homo sapiens, UniProt P41162-2 1-143).
T12 sequence: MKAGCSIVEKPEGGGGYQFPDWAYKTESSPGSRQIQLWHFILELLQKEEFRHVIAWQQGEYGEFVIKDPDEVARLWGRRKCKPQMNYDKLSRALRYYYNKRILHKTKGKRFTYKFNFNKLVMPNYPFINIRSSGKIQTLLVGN
The note with it: protein: recombinant; tags: N-terminal GST; dsDNA, one strand shown. In a few lines: as §1

The next test has as its target ETV6 (Homo sapiens, UniProt P41212 1-452). The settings on record: protein: recombinant; tags: N-terminal GST; dsDNA, one strand shown. In a few lines: as §1

Sequence of HSF1 (Q00613 whole entry): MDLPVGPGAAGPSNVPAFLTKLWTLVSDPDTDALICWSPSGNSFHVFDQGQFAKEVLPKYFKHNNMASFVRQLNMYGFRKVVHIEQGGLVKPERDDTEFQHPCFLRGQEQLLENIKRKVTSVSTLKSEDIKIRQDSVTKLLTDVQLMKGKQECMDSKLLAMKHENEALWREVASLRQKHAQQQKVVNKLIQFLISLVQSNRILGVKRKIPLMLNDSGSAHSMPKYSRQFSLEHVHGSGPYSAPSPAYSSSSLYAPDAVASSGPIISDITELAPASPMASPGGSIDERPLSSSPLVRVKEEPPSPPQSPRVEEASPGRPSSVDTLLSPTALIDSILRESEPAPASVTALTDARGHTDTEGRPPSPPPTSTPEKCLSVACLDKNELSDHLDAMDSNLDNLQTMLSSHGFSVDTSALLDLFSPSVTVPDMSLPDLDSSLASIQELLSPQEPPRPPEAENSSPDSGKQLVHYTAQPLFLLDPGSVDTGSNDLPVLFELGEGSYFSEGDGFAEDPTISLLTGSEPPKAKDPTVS
Sequence of ETV6 (P41212 whole entry): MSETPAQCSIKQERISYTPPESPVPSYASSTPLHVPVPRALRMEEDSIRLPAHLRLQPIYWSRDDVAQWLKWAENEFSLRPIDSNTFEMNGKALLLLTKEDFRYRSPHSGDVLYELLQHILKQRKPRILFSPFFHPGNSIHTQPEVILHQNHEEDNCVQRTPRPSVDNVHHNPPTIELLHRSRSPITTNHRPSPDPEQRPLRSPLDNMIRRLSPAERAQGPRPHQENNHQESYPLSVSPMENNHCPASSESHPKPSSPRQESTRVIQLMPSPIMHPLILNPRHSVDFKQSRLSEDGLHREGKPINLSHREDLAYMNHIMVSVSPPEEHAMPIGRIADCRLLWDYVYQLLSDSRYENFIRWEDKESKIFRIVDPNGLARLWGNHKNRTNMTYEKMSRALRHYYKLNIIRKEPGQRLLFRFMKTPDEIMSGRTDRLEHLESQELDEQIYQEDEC
Sequence of CRX (O43186 whole entry): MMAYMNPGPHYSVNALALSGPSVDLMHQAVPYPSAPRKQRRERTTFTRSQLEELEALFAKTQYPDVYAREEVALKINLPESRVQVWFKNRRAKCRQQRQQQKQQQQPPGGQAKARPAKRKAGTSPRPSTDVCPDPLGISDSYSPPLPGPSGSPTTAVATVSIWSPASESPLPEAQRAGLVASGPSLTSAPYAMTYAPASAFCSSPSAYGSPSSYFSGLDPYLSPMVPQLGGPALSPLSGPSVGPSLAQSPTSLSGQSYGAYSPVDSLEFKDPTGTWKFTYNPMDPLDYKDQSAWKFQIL
Sequence of ELF4 (Q99607 whole entry): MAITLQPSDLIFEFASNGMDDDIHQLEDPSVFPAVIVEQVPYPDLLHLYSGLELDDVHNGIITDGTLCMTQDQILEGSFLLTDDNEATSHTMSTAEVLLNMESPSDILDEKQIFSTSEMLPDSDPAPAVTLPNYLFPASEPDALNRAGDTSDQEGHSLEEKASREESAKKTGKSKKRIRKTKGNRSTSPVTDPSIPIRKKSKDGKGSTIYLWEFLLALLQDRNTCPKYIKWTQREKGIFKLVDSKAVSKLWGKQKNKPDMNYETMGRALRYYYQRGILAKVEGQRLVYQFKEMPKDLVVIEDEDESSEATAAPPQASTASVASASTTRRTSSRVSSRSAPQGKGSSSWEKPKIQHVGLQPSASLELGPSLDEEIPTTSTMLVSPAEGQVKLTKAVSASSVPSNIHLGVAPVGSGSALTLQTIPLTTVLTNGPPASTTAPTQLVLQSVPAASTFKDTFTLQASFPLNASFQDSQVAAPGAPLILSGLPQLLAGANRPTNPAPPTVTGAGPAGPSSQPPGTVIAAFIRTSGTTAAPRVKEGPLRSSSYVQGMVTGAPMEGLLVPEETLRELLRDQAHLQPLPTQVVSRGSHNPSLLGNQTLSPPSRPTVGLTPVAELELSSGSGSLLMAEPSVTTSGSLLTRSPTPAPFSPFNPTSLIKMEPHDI
Sequence of ETV5 (P41161 whole entry): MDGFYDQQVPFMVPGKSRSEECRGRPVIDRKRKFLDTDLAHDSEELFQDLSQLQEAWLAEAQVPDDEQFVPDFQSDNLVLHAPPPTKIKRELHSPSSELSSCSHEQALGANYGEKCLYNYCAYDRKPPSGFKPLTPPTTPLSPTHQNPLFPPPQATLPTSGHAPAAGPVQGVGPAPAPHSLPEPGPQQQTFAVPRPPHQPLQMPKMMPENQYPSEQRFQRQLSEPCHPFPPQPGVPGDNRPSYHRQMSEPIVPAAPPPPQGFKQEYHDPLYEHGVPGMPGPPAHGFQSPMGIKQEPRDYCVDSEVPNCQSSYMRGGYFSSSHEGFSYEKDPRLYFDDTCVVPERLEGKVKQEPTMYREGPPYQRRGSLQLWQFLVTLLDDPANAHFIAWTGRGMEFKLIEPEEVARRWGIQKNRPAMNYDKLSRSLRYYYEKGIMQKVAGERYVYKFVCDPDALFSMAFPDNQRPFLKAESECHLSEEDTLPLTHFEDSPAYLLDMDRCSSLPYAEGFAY
Sequence of ETV1 (P50549 whole entry): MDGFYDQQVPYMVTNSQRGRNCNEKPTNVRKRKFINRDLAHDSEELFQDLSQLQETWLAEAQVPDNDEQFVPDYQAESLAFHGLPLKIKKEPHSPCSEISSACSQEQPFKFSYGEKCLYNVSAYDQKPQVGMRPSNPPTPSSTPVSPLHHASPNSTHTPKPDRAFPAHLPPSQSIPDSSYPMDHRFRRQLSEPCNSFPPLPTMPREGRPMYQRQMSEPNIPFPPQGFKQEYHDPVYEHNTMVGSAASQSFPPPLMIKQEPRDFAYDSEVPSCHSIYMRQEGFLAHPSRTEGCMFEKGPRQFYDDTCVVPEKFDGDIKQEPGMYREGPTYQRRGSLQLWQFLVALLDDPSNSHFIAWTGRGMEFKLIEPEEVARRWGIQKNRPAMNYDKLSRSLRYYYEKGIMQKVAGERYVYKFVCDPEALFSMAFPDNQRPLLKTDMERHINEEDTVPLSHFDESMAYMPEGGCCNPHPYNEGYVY

For CCGAAT, the binding signal was 1.16 fold enrichment (6-mer frequency, TF over GST control) in the test with FEV; 1.14 fold enrichment (6-mer frequency, TF over GST control) with ETV5; 1.64 fold enrichment (6-mer frequency, TF over GST control) with HSF1; 1.29 fold enrichment (6-mer frequency, TF over GST control) in the test with SPIC; 1.16 fold enrichment (6-mer frequency, TF over GST control) in the test with ELF4; 1.06 fold enrichment (6-mer frequency, TF over GST control) with ELK4. Moreover, the binding signal was 1.12 fold enrichment (6-mer frequency, TF over GST control) with ETV2; 1.16 fold enrichment (6-mer frequency, TF over GST control) in the test with ELF3; 1.33 fold enrichment (6-mer frequency, TF over GST control) with CRX; 1.19 fold enrichment (6-mer frequency, TF over GST control) in the test with ETV1; 1.35 fold enrichment (6-mer frequency, TF over GST control) in the test with ERF; 1.24 fold enrichment (6-mer frequency, TF over GST control) with ETV3L. The binding signal with ETS2 was 1.22 fold enrichment (6-mer frequency, TF over GST control); with SPDEF it was 1.17 fold enrichment (6-mer frequency, TF over GST control); with ETV7, 1.12 fold enrichment (6-mer frequency, TF over GST control); in the test with ELF5, 1.1 fold enrichment (6-mer frequency, TF over GST control); in the test with ETV3, 1.12 fold enrichment (6-mer frequency, TF over GST control); in the test with ETV6 it was 1.22 fold enrichment (6-mer frequency, TF over GST control).
